Test results from PubChem BioAssay (EPA / NIEHS).
Records with an inconclusive call do not appear. Calls of active or inactive are those of the source. How the source made its calls: active means hit-call score of the fitted dose curve at least 0.9, where 1 is the maximum; inconclusive means response in the unintended direction; inactive means score below 0.9.

Read-out: ABC Transporter (ABCB1), ABCB1 (gene 5243)
Experiment: CLD_ABCB1_24hr: CellzDirect (CLD) Gene Expression Assay for ABC Transporter (ABCB1) at 24 hours (AID 2283684)
Description: CLD_24hr is a cell-based, multiplexed-readout assay that uses hepatocyte, a human liver primary cell, with measurements taken at 24 hours after chemical dosing in a 96-well plate.CLD_ABCB1_24hr is one of 16 assay component(s) measured or calculated from the CLD_24hr assay. It is designed to make measurements of mRNA induction, a form of inducible reporter, as detected with chemiluminescence signals by Quantitative Nuclease Protection Assay (qNPA) technology.Data from the assay component CLD_ABCB1_24hr was analyzed at the endpoint, CLD_ABCB1_24hr, in the positive analysis fitting direction relative to DMSO as the negative control and baseline of activity. Using a type of inducible reporter, gain-of-signal activity can be used to understand changes in the reporter gene as they relate to the gene ABCB1. Furthermore, this assay endpoint can be referred to as a primary readout. To generalize the intended target to other relatable targets, this assay endpoint is annotated to the transporter intended target family, where subfamily is ABC transporter.
Human hepatocyte cultures were treated daily for two consecutive days with fresh dosing solutions containing appropriate concentrations of the 320 ToxCast chemicals (chemical identities were blinded to CellzDirect and other ToxCast collaborators), vehicle control (0.2% DMSO), and positive control inducers as summarized in Table 1. Due to the large number of treatment groups and chemicals examined, the ToxCast chemicals were divided into two groups (spanning two independent cultures of hepatocytes from separate donor preparations (Hu778: ToxCast plates 1 and 2; Hu776: ToxCast plates 3 and 4). Each preparation of human hepatocyte cultures was treated with respective vehicle control, medium only control, set of six positive controls/reference chemicals for the five hepatic receptor pathways, and a subset of eight of the ToxCast chemicals (indoxacarb, pyrithiobac-sodium, norflurazon, cyhalofop-butyl, methomyl, thiram, acetochlor, and propiconazole). These replicate data, coupled with internal replicates designed within the blinded ToxCast chemical library, provided additional data to evaluate interindividual differences between hepatocyte preparations and their potential impact on chemical profiles.Cell morphology and integrity were evaluated using phase-contrast microscopy as an indicator of hepatocyte cell health (Tyson & Green, 1987). Cultures for each treatment group (i.e., media, vehicle [0.2% DMSO], positive control inducers [multiple concentrations], and the ToxCast chemicals [multiple concentrations]) were observed and cell morphology was assessed relative to vehicle control cultures at each harvest time point (0, 6, 24, or 48 h). […] Images were evaluated at the conclusion of the study to assess changes in cell integrity and account for the effects of chemical exposure on uncharacteristic changes in concentration-dependent gene expression profiles. The results from these determinations of apparent cytotoxicity were annotated (yes/no) alongside the corresponding qNPA data for reference.At the conclusion of each treatment period, hepatocyte cultures (96-well) were washed with 1 volume of HBSS, lysed by addition of 25 ul ArrayPlate lysis buffer (HTG, Tucson, AZ), and 70 ul/well of Denaturation Oil, denatured by incubation at 95C for 10 min, and frozen at approximately -70C until analysis by nuclease protection assay (qNPA) (Roberts et al., 2007). For qNPA analysis, cell lysates were thawed at 50C for approximately 30 min, qNPA probes were added, and samples were incubated at 95C for 10 min to begin the detection process by denaturing the target RNA, dissociating the duplexes and secondary structure hybridization. At the conclusion of the hybridization period, S1 nuclease reagent was added to each sample to digest all nonprotected nucleotides at 50C for 60-90 min. […]

SMILES	outcome
COC(=O)C=C(C)OP(=O)(OC)OC	inactive
COc1nc(C)nc(NC(=O)NS(=O)(=O)c2ccccc2Cl)n1	inactive
C#CCOS(=O)OC1CCCCC1Oc1ccc(C(C)(C)C)cc1 (stereo not given)	inactive
N#CC(CCc1ccc(Cl)cc1)(Cn1cncn1)c1ccccc1 (stereo not given)	inactive
N#Cc1nn(-c2c(Cl)cc(C(F)(F)F)cc2Cl)c(N)c1S(=O)C(F)(F)F (stereo not given)	inactive
C=CCC1=C(C)C(OC(=O)C2C(C=C(C)C)C2(C)C)CC1=O (stereo not given)	inactive
OC(c1ccc(Cl)cc1)(c1cncnc1)c1ccccc1Cl (stereo not given)	inactive
CC(Oc1ccc(Cl)cc1Cl)C(=O)O (stereo not given)	inactive
CCNc1nc(Cl)nc(NC(C)C)n1	inactive
Cc1c(F)c(F)c(COC(=O)C2C(/C=C(\Cl)C(F)(F)F)C2(C)C)c(F)c1F (stereo not given)	inactive
C=CCC1=C(C)[C@@H](OC(=O)[C@@H]2[C@@H](C=C(C)C)C2(C)C)CC1=O	inactive
CCCCOC(=O)c1ccccc1C(=O)OCCCC	inactive
CCNc1nc(Cl)nc(NCC)n1	inactive
CCCCNC(=O)n1c(NC(=O)OC)nc2ccccc21	inactive
Fc1ccc(Oc2ccnc3cc(Cl)cc(Cl)c23)cc1	inactive
CCON=C(CC)C1=C(O)CC(c2c(C)cc(C)cc2C)CC1=O (stereo not given)	inactive
CC(C)(C)c1ccc(CSc2cnn(C(C)(C)C)c(=O)c2Cl)cc1	inactive
CCOC(=O)C(Cl)Cc1cc(-n2nc(C)n(C(F)F)c2=O)c(F)cc1Cl (stereo not given)	inactive
N#Cc1cc(Br)c(O)c(Br)c1	inactive
CCOC(=O)CC(SP(=S)(OC)OC)C(=O)OCC (stereo not given)	inactive

SMILES	outcome
Cc1cc(Cl)ccc1OCC(=O)O	inactive
CCCCNC(=O)OCC#CI	inactive
Cc1ccc(-c2c(Cl)nc(C#N)n2S(=O)(=O)N(C)C)cc1	inactive
CC1COC(Cn2cncn2)(c2ccc(Oc3ccc(Cl)cc3)cc2Cl)O1 (stereo not given)	inactive
CS/C(C)=N/OC(=O)N(C)SN(C)C(=O)O/N=C(\C)SC	inactive
CNC(=O)ON=CC(C)(C)SC	inactive
COC(=O)N(OC)c1ccccc1COc1ccn(-c2ccc(Cl)cc2)n1	inactive
CO/C=C(/C(=O)OC)c1ccccc1Oc1cc(Oc2ccccc2C#N)ncn1	inactive
CC(C)Oc1cc(-n2nc(C(C)(C)C)oc2=O)c(Cl)cc1Cl	inactive
COP(N)(=O)SC (stereo not given)	inactive
CN(C)C(=S)SSC(=S)N(C)C	inactive
COc1nc(NC(C)C)nc(NC(C)C)n1	inactive
CCCC1COC(Cn2cncn2)(c2ccc(Cl)cc2Cl)O1 (stereo not given)	inactive
CCCN(CCC)c1c([N+](=O)[O-])cc(S(N)(=O)=O)cc1[N+](=O)[O-]	inactive
C=CC1(C)OC(=O)N(c2cc(Cl)cc(Cl)c2)C1=O (stereo not given)	inactive
COP(=S)(OC)Oc1nc(Cl)c(Cl)cc1Cl	inactive
CCc1nn(C)c(C(=O)NCc2ccc(C(C)(C)C)cc2)c1Cl	inactive
COc1nc(C)nc(NC(=O)NS(=O)(=O)c2ccccc2CCC(F)(F)F)n1	inactive
CCCCC(CC)COC(=O)c1ccccc1C(=O)OCC(CC)CCCC (stereo not given)	inactive
COc1cnc(OC)n2nc(NS(=O)(=O)c3c(OCC(F)F)cccc3C(F)(F)F)nc12	inactive
